Experimental data published in PubChem BioAssay AID1159580 (chemical genetic matrix, 2015).
The whole screen tested about 5,500 compounds, of which about 2,000 (36%) were called active. Roughly 18% stayed inconclusive and do not appear here. Rule as the data show it: active = normalized growth mostly below about 0.91 (no sharp cut-off); inconclusive = no clear call, values can overlap the other calls; inactive = mostly above about 0.92. The list shows a part of the results.

Assay: chemical genetic growth profiling, strain panel (AID 1159580);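 also: tested at 20 µM; growth read once vehicle control cultures reached saturation at 30 °C; 1 = growth at the plate median or of vehicle wells; lower values mean less growth of the strain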
Conditions: S. cerevisiae deletion strains, growth OD
[1] = locus YAL021C, strain ccr4, hits give low values
[2] = locus YAL026C, strain drs2, hits give low values
[3] = locus YAL030W, strain snc1, hits give low values
[4] = locus YBL061C, strain skt5, hits give low values
[5] = locus YBR009C, strain hhf1, hits give low values
[6] = locus YBR023C, strain chs3, hits give low values
[7] = locus YBR171W, strain sec66, hits give low values
[8] = locus YBR231C, strain swc5, hits give low values
[9] = locus YBR279W, strain paf1, hits give low values
[10] = locus YCL011C, strain gbp2, hits give low values
[11] = locus YCL016C, strain dcc1, hits give low values
[12] = locus YCL069W, strain vba3, hits give low values
[13] = locus YCR088W, strain abp1, hits give low values
[14] = locus YDL005C, strain med2, hits give low values
[15] = locus YDL040C, strain nat1, hits give low values
[16] = locus YDR001C, strain nth1, hits give low values
[17] = locus YDR069C, strain doa4, hits give low values
[18] = locus YDR137W, strain rgp1, hits give low values
[19] = locus YDR159W, strain sac3, hits give low values
[20] = locus YDR297W, strain sur2, hits give low values
[21] = locus YDR334W, strain swr1, hits give low values
[22] = locus YDR335W, strain msn5, hits give low values
[23] = locus YDR392W, strain spt3, hits give low values
[24] = locus YEL003W, strain gim4, hits give low values
[25] = locus YEL037C, strain rad23, hits give low values
[26] = locus YEL061C, strain CIN8 (second series), hits give low values
[27] = locus YER015W, strain faa2, hits give low values
[28] = locus YER016W, strain bim1, hits give low values
[29] = locus YER111C, strain swi4, hits give low values
[30] = locus YER155C, strain BEM2 (second series), hits give low values
[31] = locus YFR010W, strain ubp6, hits give low values
[32] = locus YGL167C, strain pmr1, hits give low values
[33] = locus YGL173C, strain kem1, hits give low values
[34] = locus YGL227W, strain vid30, hits give low values
[35] = locus YGL240W, strain doc1, hits give low values
[36] = locus YGL253W, strain hxk2, hits give low values
[37] = locus YHR013C, strain ard1, hits give low values
[38] = locus YHR027C, strain rpn1, hits give low values
[39] = locus YHR030C, strain SLT2, hits give low values
[40] = locus YHR079C, strain IRE1, hits give low values
[41] = locus YHR142W, strain chs7, hits give low values
[42] = locus YJL092W, strain hpr5, hits give low values
[43] = locus YJL095W, strain BCK1 (second series), hits give low values
[44] = locus YJL095W, strain BCK1, hits give low values
[45] = locus YJL115W, strain asf1, hits give low values
[46] = locus YJL129C, strain trk1, hits give low values
[47] = locus YJL154C, strain vps35, hits give low values
[48] = locus YJL164C, strain tpk1, hits give low values
[49] = locus YJL166W, strain qcr8, hits give low values
[50] = locus YJR066W, strain TOR1, hits give low values
[51] = locus YKL160W, strain elf1, hits give low values
[52] = locus YKR026C, strain gcn3, hits give low values
[53] = locus YKR091W, strain srl3, hits give low values
[54] = locus YLL001W, strain dnm1, hits give low values
[55] = locus YLL026W, hits give low values
[56] = locus YLL041C, strain sdh2, hits give low values
[57] = locus YLR027C, strain aat2, hits give low values
[58] = locus YLR113W, strain HOG1, hits give low values
[59] = locus YLR221C, strain rsa3, hits give low values
[60] = locus YLR258W, strain gsy2, hits give low values
[61] = locus YLR262C, strain YPT6 (second series), hits give low values
[62] = locus YLR320W, strain mms22, hits give low values
[63] = locus YLR342W, strain FKS1, hits give low values
[64] = locus YLR357W, strain rsc2, hits give low values
[65] = locus YLR370C, strain arc18, hits give low values
[66] = locus YLR384C, strain iki3, hits give low values
[67] = locus YML120C, strain ndi1, hits give low values
[68] = locus YMR058W, strain fet3, hits give low values
[69] = locus YMR125W, strain sto1, hits give low values
[70] = locus YMR129W, hits give low values
[71] = locus YMR205C, strain PFK2, hits give low values
[72] = locus YMR231W, strain pep5, hits give low values
[73] = locus YNL071W, strain lat1, hits give low values
[74] = locus YNL183C, strain NPR1, hits give low values
[75] = locus YNL209W, strain ssb2, hits give low values
[76] = locus YNL248C, strain rpa49, hits give low values
[77] = locus YNL322C, strain KRE1 (second series), hits give low values
[78] = locus YNR049C, strain mso1, hits give low values
[79] = locus YOR001W, strain rrp6, hits give low values
[80] = locus YOR070C, strain gyp1, hits give low values
[81] = locus YOR080W, strain dia2, hits give low values
[82] = locus YOR083W, strain WHI5, hits give low values
[83] = locus YOR106W, strain vam3, hits give low values
[84] = locus YOR231W, strain MKK1, hits give low values
[85] = locus YOR265W, strain rbl2, hits give low values
[86] = locus YOR270C, strain vph1, hits give low values
[87] = locus YOR290C, strain snf2, hits give low values
[88] = locus YPL051W, strain arl3, hits give low values
[89] = locus YPL078C, strain atp4, hits give low values
[90] = locus YPL106C, strain sse1, hits give low values
[91] = locus YPL240C, strain hsp82, hits give low values
[92] = locus YPL256C, strain CLN2, hits give low values

Measured: normalized growth

CC(C)c1cccc(O)c(=O)c1
active: [1] 0.0678 | [2] 0.0622 | [3] 0.0616 | [4] 0.0689 | [5] 0.0635 | [6] 0.0691 | [7] 0.0935 | [8] 0.0694 | [9] 0.0689 | [10] 0.0593 | [11] 0.0739 | [12] 0.0926 | [13] 0.0649 | [14] 0.0881 | [15] 0.0703 | [16] 0.0642 | [17] 0.0633 | [18] 0.0985 | [19] 0.0917 | locus YDR195W, strain ref2 0.166 | [20] 0.0622 | [21] 0.0664 | [22] 0.0638 | [23] 0.0887 | [24] 0.0581 | [25] 0.0615 | [26] 0.0653 | [27] 0.0615 | [28] 0.067 | [29] 0.0815 | [30] 0.0927 | [31] 0.072 | [32] 0.091 | [33] 0.0718 | [34] 0.0687 | [35] 0.0871 | [36] 0.0611 | [37] 0.113 | [38] 0.0609 | [39] 0.126 | [40] 0.146 | [41] 0.0743 | [42] 0.0677 | [43] 0.0581 | [44] 0.145 | [45] 0.0902 | [46] 0.0856 | [47] 0.0621 | [48] 0.0686 | [49] 0.0625 | [50] 0.0572 | [51] 0.0788 | [52] 0.0743 | [53] 0.0697 | [54] 0.0706 | [55] 0.0634 | [56] 0.0616 | [57] 0.0581 | [58] 0.217 | [59] 0.059 | [60] 0.0639 | [61] 0.0819 | [62] 0.0828 | [63] 0.0743 | [64] 0.136 | [65] 0.0652 | [66] 0.0711 | [67] 0.0618 | [68] 0.0629 | [69] 0.0871 | [70] 0.0613 | [71] 0.091 | [72] 0.0803 | [73] 0.0663 | [74] 0.0186 | [75] 0.0585 | [76] 0.0753 | [77] 0.068 | [78] 0.0605 | [79] 0.0684 | [80] 0.123 | [81] 0.0682 | [82] 0.0692 | [83] 0.0676 | [84] 0.134 | [85] 0.0639 | [86] 0.101 | [87] 0.0651 | [88] 0.0708 | [89] 0.0754 | [90] 0.111 | [91] 0.0667 | [92] 0.121

CC(C)c1cccc(C(C)C)c1O
inactive: locus YAL013W, strain DEP1, hits give low values 1.01 | [1] 1 | [2] 0.993 | [3] 0.985 | locus YAL040C, strain CLN3, hits give low values 0.998 | [4] 0.983 | [5] 0.966 | [6] 0.977 | [7] 0.987 | [8] 0.997 | [9] 0.992 | [10] 0.991 | [11] 0.976 | locus YCL061C, strain MRC1 (second series), hits give low values 0.988 | locus YCL061C, strain MRC1, hits give low values 0.991 | [12] 0.992 | [13] 0.996 | [14] 0.984 | [15] 0.976 | [16] 0.994 | [17] 0.981 | [18] 0.966 | locus YDR150W, strain NUM1, hits give low values 0.993 | [19] 0.982 | locus YDR195W, strain ref2 0.951 | [20] 0.988 | [21] 0.988 | [22] 0.993 | locus YDR363W, strain ESC2, hits give low values 0.973 | [23] 0.869 | [24] 0.99 | [25] 0.986 | [26] 0.986 | locus YER002W, strain NOP16, hits give low values 0.986 | [27] 0.983 | [28] 0.979 | [29] 0.973 | [30] 0.996 | [31] 0.978 | [32] 0.972 | [33] 0.98 | [34] 0.988 | [35] 0.983 | [36] 0.997 | locus YGR078C, strain PAC10, hits give low values 1 | [37] 1.03 | [38] 0.99 | [39] 0.94 | [40] 0.954 | [41] 1.01 | [42] 0.992 | [43] 0.993 | [44] 0.992 | [45] 0.983 | [46] 0.992 | [47] 0.99 | [48] 0.979 | [49] 0.986 | locus YJL187C, strain SWE1, hits give low values 0.994 | [50] 0.935 | locus YJR075W, strain HOC1, hits give low values 1 | [51] 1 | [52] 0.953 | [53] 0.984 | [54] 0.988 | [55] 0.988 | [56] 0.996 | [57] 0.993 | [58] 0.996 | [59] 1.01 | [60] 0.991 | [61] 0.97 | [62] 0.935 | [63] 0.986 | [64] 0.939 | [65] 0.996 | [66] 0.971 | [67] 0.98 | [68] 0.996 | [69] 0.988 | [70] 1 | [71] 0.941 | [72] 0.992 | locus YMR263W, strain SAP30, hits give low values 1 | locus YMR307W, strain GAS1, hits give low values 1 | [73] 0.996 | locus YNL153C, strain GIM3, hits give low values 1.01 | locus YNL175C, strain NOP13, hits give low values 1.03 | [74] 0.942 | locus YNL197C, strain WHI3, hits give low values 1 | [75] 0.992 | locus YNL224C, strain SQS1, hits give low values 1.02 | [76] 1.01 | [77] 0.981 | locus YNL322C, strain KRE1, hits give low values 1.01 | [78] 0.983 | [79] 0.997 | [80] 0.99 | [81] 0.984 | locus YOR083W, strain WHI5 (second series), hits give low values 1.02 | [82] 1.01 | [83] 0.991 | [84] 0.914 | [85] 0.991 | [86] 0.993 | [87] 0.918 | [88] 1 | locus YPL055C, strain LGE1, hits give low values 0.999 | [89] 0.994 | [90] 0.951 | [91] 1.01 | locus YPL241C, strain CIN2, hits give low values 1.01 | [92] 0.929
